According to PubChem BioAssay (NCATS):
Inconclusive results are not listed. Calls of active or inactive are those of the source. Calls follow the shape of the dose curve; as a rule, active = well fitted curve in the direction sought with a large enough effect; inconclusive = small, poorly fitted or top-dose-only effect, or another doubt; inactive = no such curve, though single readings can be large; an effect the other way counts as inactive or inconclusive.

Assays:
[1] = molecular target: Cellular tumor antigen p53 (Homo sapiens) (UniProt P04637); assay: Primary qHTS for small molecule compounds that upregulate eGFP-tagged delta133p53alpha (in N-terminal) cells. (AID 2060322); settings: NCI-H358 eGFP-delta133p53alpha fluorescence, 24 h; activation: active compounds read high;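 also: 0% = DMSO vehicle and 100% = reference activator; nearly all actives have a fitted effect of over 75% in size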
Cellular tumor antigen p53 (Homo sapiens), sequence (P04637 whole entry, looked up): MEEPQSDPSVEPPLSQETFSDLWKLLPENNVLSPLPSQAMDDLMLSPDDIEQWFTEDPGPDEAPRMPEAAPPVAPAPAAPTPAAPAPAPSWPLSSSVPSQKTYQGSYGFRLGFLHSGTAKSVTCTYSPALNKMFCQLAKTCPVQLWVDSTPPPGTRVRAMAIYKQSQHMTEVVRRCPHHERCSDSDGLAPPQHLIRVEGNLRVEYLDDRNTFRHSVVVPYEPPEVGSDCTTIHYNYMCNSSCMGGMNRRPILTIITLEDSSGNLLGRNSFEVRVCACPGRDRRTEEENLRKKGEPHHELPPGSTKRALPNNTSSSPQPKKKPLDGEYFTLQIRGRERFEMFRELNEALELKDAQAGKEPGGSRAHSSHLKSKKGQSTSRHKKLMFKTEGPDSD
Procedure, shortened: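 NCI-H358 cells pre-induced 24 h with 10 ng/ml doxycycline to express N-terminal eGFP-delta133p53alpha, then dosed 24 h at 37C without doxycycline; fixed, Hoechst-stained, GFP intensity by laser scanning cytometry, normalized to DMSO (0%) and 57.5 uM 5-azacytidine (100%).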

[2] = molecular target: Aldehyde dehydrogenase, mitochondrial (Homo sapiens) (UniProt P05091); assay: qHTS for Inhibitors of the Aldehyde Dehydrogenase Family (ALDH2) Primary screen (AID 2061308); settings: ALDH2 enzyme inhibition qHTS, 1536-well; series mostly up to 56 µM;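 also: plate controls were vehicle for no effect and reference inhibitor for full effect; nearly all actives have a fitted effect of over 55% in size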
[3] = molecular target: Retinaldehyde dehydrogenase 3 (Homo sapiens) (UniProt P47895); assay: qHTS for Inhibitors of the Aldehyde Dehydrogenase Family (ALDH1A3) Primary screen (AID 2061315); settings: ALDH inhibition qHTS; series mostly up to 56 µM;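 also: plate controls were DMSO vehicle for no effect and reference inhibitor for full effect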

CCOC(=O)C(CCc1ccccc1)NC(C)C(=O)N1Cc2ccccc2CC1C(=O)O (configuration not stated)
inactive: activation [1] -13.4% | Potency [2] | Potency [3]

COc1ccc(C2C(C(=O)O)C(C(=O)O)C2c2ccc(OC)cc2O[C@@H]2O[C@H](CO)[C@@H](O)[C@H](O)[C@H]2O)c(O[C@@H]2O[C@H](CO)[C@@H](O)[C@H](O)[C@H]2O)c1 (some centres not stated)
inactive: activation [1] 7.63% | Potency [2] | Potency [3]

CN1C(=O)c2ccccc2-n2c(nc3ccccc3c2=O)/C1=C/c1ccccc1
inactive: activation [1] 2.29% | Potency [2] | Potency [3]

O=C(O)c1ccnc2cc(C(OCC3CCC(F)(F)CC3)c3ccccc3Cl)[nH]c12 (configuration not stated)
inactive: activation [1] 5.67% | Potency [2] | Potency [3]

Cc1nnsc1C(=O)Nc1ccc(-n2nc(C(F)(F)F)cc2C(F)(F)F)cc1
inactive: activation [1] 1.43% | Potency [2] | Potency [3]

CC1(C)CC2C3=CCC4C5(C)CCC(OC6OC(C(=O)O)C(O)C(O)C6OC6OC(CO)C(O)C(O)C6OC6OC(CO)C(O)C(O)C6O)C(C)(CO)C5CCC4(C)C3(C)CCC2(C)C(OC2OCC(O)C(OC3OC(CO)C(O)C(O)C3O)C2O)C1O (configuration not stated)
inactive: activation [1] -18.3% | activity change, negative = inhibition [2] 5.84% [at 11.2 µM] | activity change, negative = inhibition [3] -21.1% [at 11.2 µM]

C=C1CCC2C(C)(C)CCCC2(C)C1CC/C(C)=C\CO (configuration not stated)
inactive: activation [1] -12.5% | Potency [2] | Potency [3]

C=C1CC2C3(C)C(O)CC(=O)C(C)(C)C3C(OC(C)=O)C(OC(C)=O)C2(C)C2C(=O)OC(C)(C(=O)OC)C(=O)C12C (configuration not stated)
inactive: activation [1] -16.8% | Potency [2] | Potency [3]

C=C1C(=O)O[C@H]2[C@H]1[C@@H](OC(=O)/C(C)=C\C)C[C@]1(C)O[C@@H]1[C@H]1O[C@H]1C(=C)[C@H]2O
inactive: activation [1] -10.7% | Potency [2] | Potency [3]

COC1C(O)C(OC2CCC3(C)C(CCC45CCC6C7(COC(=O)C7)OC4(O)C6(C)CCC35)C2)OC(C)C1OC1OC(CO)C(OC2OC(CO)C(O)C(O)C2O)C(O)C1O (configuration not stated)
inactive: activation [1] 1.53% | Potency [2] | Potency [3]

C[C@]1(OC(=O)/C=C/c2ccccc2)C[C@H](O)[C@]2(O)C=CO[C@@H](O[C@@H]3O[C@H](CO)[C@@H](O)[C@H](O)[C@H]3O)C12 (some centres not stated)
inactive: activation [1] -18.3% | Potency [2] | Potency [3]

C=C[C@]1(C)C[C@H](O)[C@H]2C(=C)C(=O)O[C@@H]2[C@H]1C(=C)CO
inactive: activation [1] 17.9% | Potency [2] | Potency [3]

O=C(O)c1ccc(OC2OC(CO)C(O)C(O)C2O)cc1 (configuration not stated)
inactive: activation [1] -11.6% | Potency [2] | Potency [3]

C=C[C@@]1(C)CCC2=C([C@H]1OC(C)=O)[C@H](OC(C)=O)CC1[C@](C)(C(=O)OC)CC[C@H](OC(C)=O)[C@]21C (some centres not stated)
inactive: activation [1] 15.2% | Potency [2] | Potency [3]

C[C@]1(OC(=O)/C=C/c2ccccc2)C[C@@H](O)[C@]2(O)C=CO[C@@H](O[C@@H]3O[C@H](CO)[C@@H](O)[C@H](O)[C@H]3O)[C@@H]21
inactive: activation [1] -8.93% | Potency [2] | Potency [3]

COc1cc(C(C)=O)ccc1O[C@@H]1O[C@H](CO)[C@@H](O)[C@H](O)[C@H]1O
inactive: activation [1] -7.63% | Potency [2] | Potency [3]

C=CC[N+]1([C@H]2C[C@H]3[C@@H]4CC[C@H]5C[C@H](OC(C)=O)[C@@H](N6CCCCC6)C[C@]5(C)[C@H]4CC[C@]3(C)[C@H]2OC(=O)CC)CCCCC1
inactive: activation [1] -3.67% | Potency [2] | Potency [3]

O=C(O[C@@H]1O[C@H](CO)[C@@H](O)[C@H](O)[C@H]1O)c1c(O)cc(O)cc1/C=C/c1ccccc1
inactive: activation [1] -23.7% | Potency [2] | Potency [3]

CC(C)CC(=O)O[C@@H]1O[C@H](CO)[C@@H](O[C@H]2O[C@H](C)[C@@H](N[C@H]3C=C(CO)[C@@H](O[C@H]4O[C@H](CO)[C@@H](O[C@H]5O[C@H](CO)[C@@H](O[C@H]6O[C@H](CO)[C@@H](O)[C@H](O)[C@H]6O)[C@H](O)[C@H]5O)[C@H](O)[C@H]4O)[C@H](O)[C@H]3O)[C@H](O)[C@H]2O)[C@H](O)[C@H]1O
inactive: activation [1] -13.7% | Potency [2] | Potency [3]

CC(=O)O[C@@H]1[C@@H](O)[C@H](O[C@H]2CC[C@]34C[C@]35CC[C@]3(C)[C@@H]([C@@]6(C)CC[C@@H](C(C)(C)O)O6)[C@@H](O)C[C@@]3(C)[C@@H]5C[C@H](O[C@@H]3O[C@H](CO)[C@@H](O)[C@H](O)[C@H]3O)[C@H]4C2(C)C)OC[C@H]1O
inactive: activation [1] 15% | Potency [2] | Potency [3]

C=C[C@](C)(CC/C=C(\C)C(=O)O)O[C@@H]1OC[C@H](O)[C@H](O)[C@H]1O
inactive: activation [1] 7.14% | Potency [2] | Potency [3]

C[C@H](O)[C@H](O)/C=C/c1cccc(O)c1CO
inactive: activation [1] -15.3% | Potency [2] | Potency [3]

CN1CCc2cc(Cl)c(O)cc2[C@@H](c2cccc3c2OCC3)C1
inactive: activation [1] -1.67% | Potency [2] | Potency [3]

CC1(C)[C@@H](O[C@H]2O[C@H](C(=O)O)[C@@H](O)[C@H](O)[C@H]2O[C@@H]2O[C@H](C(=O)O)[C@@H](O)[C@H](O)[C@H]2O)CC[C@]2(C)[C@H]3C(=O)C=C4[C@@H]5C[C@@](C)(C(=O)O)CC[C@]5(C)CC[C@@]4(C)[C@]3(C)CC[C@@H]12
inactive: activation [1] -7.67% | Potency [2] | Potency [3]
